Source: article PMC5515408, “Sequence-specific DNA binding by MYC/MAX to low-affinity non-E-box motifs”
Whole data set: some 4,500 sequences, median “log2 normalized fluorescence” near -0.34, cut for the highest 2% near 3.3. This is one part of a sample in which the highest values are shown more often than they occur.

target: MAX:MAX (p21) (human, UniProt P61244-2 1-151); assay: protein-binding microarray (anti-MAX antibody); PBM: 15 mM Tris-HCl pH 7.5, 100 mM KCl, 0.075% NP40, 7.5 mM beta-mercaptoethanol, 375 ng/ul BSA, 8 ng/ul poly(dA-dT):(dA-dT), 550 ng complex, 60 min, room tempe; high values mean tight binding; settings: protein: recombinant; tags: 6xHis; chain copies: 2; label: 3' end of printed strand (linker) attached to glass slide; dsDNA, one strand shown
Sequence (P61244 other isoform, or with tags, fused parts or gaps): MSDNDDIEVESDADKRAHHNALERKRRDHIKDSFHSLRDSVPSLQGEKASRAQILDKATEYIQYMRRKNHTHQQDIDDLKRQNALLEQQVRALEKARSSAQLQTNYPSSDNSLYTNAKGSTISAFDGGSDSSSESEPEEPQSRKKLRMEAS
Summary of the method: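 Recombinant His-tagged human MYC:MAX or MAX:MAX dimers (550 ng, expressed in E. coli) were incubated for 60 min at room temperature in Tris-KCl buffer, pH 7.5, with NP40, BSA and poly(dA-dT) competitor. The custom Agilent glass array held ~5000 unique 12-nt sequences, each spotted in triplicate and made double-stranded by primer extension. Bound protein was detected with anti-MAX and secondary antibodies and scanned at 543 nm. Binding is reported as log2 normalized fluorescence.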

Question: How did the binding signal turn out when “CCGGCAGACACGTGGTCTTAATAGCTAAGATTACTATATCGACG” was run?
Answer: The binding signal was 3.43 log2 normalized fluorescence.

Question: How did the binding signal turn out when “CCGGCTGACACGTGAGGTTAATAGCTAAGATTACTATATCGACG” was run?
Answer: The binding signal was 3.37 log2 normalized fluorescence.

Question: “CCGGCTCACACGTCGTATTAATAGCTAAGATTACTATATCGACG” was tested. Which binding signal did it give?
Answer: The binding signal was 2.63 log2 normalized fluorescence.

Question: How did the binding signal turn out when “CCGGCAGACACGTGGTATTAATAGCTAAGATTACTATATCGACG” was run?
Answer: The binding signal was 3.08 log2 normalized fluorescence.

Question: Which binding signal does the source give for “CCGGCTTGCACGTGGTATTAATAGCTAAGATTACTATATCGACG” here?
Answer: Its binding signal is 3.31 log2 normalized fluorescence.

Question: “CCGGCCGACACGCGGTATTAATAGCTAAGATTACTATATCGACG” was tested. Which binding signal did it give?
Answer: The binding signal was 2.86 log2 normalized fluorescence.

Question: “CCGGCTGGCACCTGGTATTAATAGCTAAGATTACTATATCGACG” was tested. Which binding signal did it give?
Answer: The binding signal was 1.88 log2 normalized fluorescence.

Question: For “CCGGCTGATGGTAGGTATTAATAGCTAAGATTACTATATCGACG”, which binding signal is on record?
Answer: The binding signal was 0.124 log2 normalized fluorescence.

Question: Which binding signal does the source give for “CCGGCTGACTCAAGGTATTAATAGCTAAGATTACTATATCGACG” here?
Answer: Its binding signal is 0.208 log2 normalized fluorescence.

Question: How did the binding signal turn out when “CCGGCTGACTGTACGTATTAATAGCTAAGATTACTATATCGACG” was run?
Answer: Its binding signal is -0.112 log2 normalized fluorescence.

Question: How did the binding signal turn out when “CCGGCCGACGCGTGGTATTAATAGCTAAGATTACTATATCGACG” was run?
Answer: Its binding signal is 3.33 log2 normalized fluorescence.

Question: How did the binding signal turn out when “CCGGCTGACACGTGGCCTTAATAGCTAAGATTACTATATCGACG” was run?
Answer: Its binding signal is 3.37 log2 normalized fluorescence.

Question: “CCGGCTGAAGTTATGTATTAATAGCTAAGATTACTATATCGACG” was tested. Which binding signal did it give?
Answer: The binding signal was -0.594 log2 normalized fluorescence.

Question: How did the binding signal turn out when “CCGGCCGACACGCGGTTTTAATAGCTAAGATTACTATATCGACG” was run?
Answer: The binding signal was 3.18 log2 normalized fluorescence.

Question: “CCGGCTGAGGCGGTGTATTAATAGCTAAGATTACTATATCGACG” was tested. Which binding signal did it give?
Answer: Its binding signal is -0.63 log2 normalized fluorescence.

Question: How did the binding signal turn out when “CCGGCTGACACGTGACTTTAATAGCTAAGATTACTATATCGACG” was run?
Answer: The binding signal was 3.21 log2 normalized fluorescence.

Question: For “CCGGCTGACGCGTGGTTTTAATAGCTAAGATTACTATATCGACG”, which binding signal is on record?
Answer: The binding signal was 3.21 log2 normalized fluorescence.

Question: For “CCGGCTGACCCATGGTATTAATAGCTAAGATTACTATATCGACG”, which binding signal is on record?
Answer: Its binding signal is 2.08 log2 normalized fluorescence.

Question: Which binding signal does the source give for “CCGGCTGACACGTGCCCTTAATAGCTAAGATTACTATATCGACG” here?
Answer: Its binding signal is 3.16 log2 normalized fluorescence.

Question: With “CCGGCCAACACGTGGTATTAATAGCTAAGATTACTATATCGACG” as the sequence, how does the binding signal read?
Answer: The binding signal was 3.22 log2 normalized fluorescence.

Question: How did the binding signal turn out when “CCGGCTGCCCCGTGGTATTAATAGCTAAGATTACTATATCGACG” was run?
Answer: The binding signal was 2.88 log2 normalized fluorescence.

Question: With “CCGGCGGACACGTGCTATTAATAGCTAAGATTACTATATCGACG” as the sequence, how does the binding signal read?
Answer: Its binding signal is 3.15 log2 normalized fluorescence.

Question: Which binding signal does the source give for “CCGGCTTAGACGTGGTATTAATAGCTAAGATTACTATATCGACG” here?
Answer: Its binding signal is 1.04 log2 normalized fluorescence.

Question: “CCGGCTGAACTCGGGTATTAATAGCTAAGATTACTATATCGACG” was tested. Which binding signal did it give?
Answer: The binding signal was -0.618 log2 normalized fluorescence.

Question: How did the binding signal turn out when “CCGGCTGAAGACGGGTATTAATAGCTAAGATTACTATATCGACG” was run?
Answer: Its binding signal is -0.654 log2 normalized fluorescence.

Question: For “CCGGCGTACACGTGGTATTAATAGCTAAGATTACTATATCGACG”, which binding signal is on record?
Answer: Its binding signal is 3.3 log2 normalized fluorescence.

Question: How did the binding signal turn out when “CCGGCCGCGACGTGGTATTAATAGCTAAGATTACTATATCGACG” was run?
Answer: Its binding signal is 2.79 log2 normalized fluorescence.

Question: With “CCGGCTGACACGTATCATTAATAGCTAAGATTACTATATCGACG” as the sequence, how does the binding signal read?
Answer: The binding signal was 1.42 log2 normalized fluorescence.

Question: With “CCGGCTGACACGTGTGTTTAATAGCTAAGATTACTATATCGACG” as the sequence, how does the binding signal read?
Answer: The binding signal was 3.37 log2 normalized fluorescence.

Question: For “CCGGCTGATCCTACGTATTAATAGCTAAGATTACTATATCGACG”, which binding signal is on record?
Answer: Its binding signal is -0.737 log2 normalized fluorescence.

Question: For “CCGGCCGACCCGTGGTTTTAATAGCTAAGATTACTATATCGACG”, which binding signal is on record?
Answer: The binding signal was 2.34 log2 normalized fluorescence.

Question: How did the binding signal turn out when “CCGGCTAACACGTGATATTAATAGCTAAGATTACTATATCGACG” was run?
Answer: Its binding signal is 3.18 log2 normalized fluorescence.

Question: “CCGGCTGACACGTGAGTTTAATAGCTAAGATTACTATATCGACG” was tested. Which binding signal did it give?
Answer: Its binding signal is 3.25 log2 normalized fluorescence.

Question: How did the binding signal turn out when “CCGGCTGACACGTGCGGTTAATAGCTAAGATTACTATATCGACG” was run?
Answer: The binding signal was 3.31 log2 normalized fluorescence.

Question: Which binding signal does the source give for “CCGGCTGACACGTTACATTAATAGCTAAGATTACTATATCGACG” here?
Answer: The binding signal was 3.06 log2 normalized fluorescence.

Question: Which binding signal does the source give for “CCGGCTGACACGTGAGATTAATAGCTAAGATTACTATATCGACG” here?
Answer: Its binding signal is 3.29 log2 normalized fluorescence.

Question: Which binding signal does the source give for “CCGGCTGCCGCGTGGTATTAATAGCTAAGATTACTATATCGACG” here?
Answer: Its binding signal is 3.21 log2 normalized fluorescence.

Question: For “CCGGCTCTTACGTGGTATTAATAGCTAAGATTACTATATCGACG”, which binding signal is on record?
Answer: Its binding signal is 0.802 log2 normalized fluorescence.

Question: How did the binding signal turn out when “CCGGCTAACACGCGGTATTAATAGCTAAGATTACTATATCGACG” was run?
Answer: Its binding signal is 3.35 log2 normalized fluorescence.

Question: “CCGGCTGAACCCTCGTATTAATAGCTAAGATTACTATATCGACG” was tested. Which binding signal did it give?
Answer: Its binding signal is 0.0153 log2 normalized fluorescence.

Question: How did the binding signal turn out when “CCGGCTGATTCGATGTATTAATAGCTAAGATTACTATATCGACG” was run?
Answer: Its binding signal is -0.732 log2 normalized fluorescence.

Question: “CCGGCTGACGATCTGTATTAATAGCTAAGATTACTATATCGACG” was tested. Which binding signal did it give?
Answer: Its binding signal is -0.62 log2 normalized fluorescence.

Question: With “CCGGCGGGCACGTGGTCTTAATAGCTAAGATTACTATATCGACG” as the sequence, how does the binding signal read?
Answer: The binding signal was 3.13 log2 normalized fluorescence.

Question: With “CCGGCTGGCACGTGGTATTAATAGCTAAGATTACTATATCGACG” as the sequence, how does the binding signal read?
Answer: Its binding signal is 3.26 log2 normalized fluorescence.

Question: How did the binding signal turn out when “CCGGCTGAGGTGGTGTATTAATAGCTAAGATTACTATATCGACG” was run?
Answer: The binding signal was -0.0636 log2 normalized fluorescence.

Question: How did the binding signal turn out when “CCGGCTCACACGTGTTATTAATAGCTAAGATTACTATATCGACG” was run?
Answer: Its binding signal is 3.29 log2 normalized fluorescence.

Question: Which binding signal does the source give for “CCGGCTGACACGTGACGTTAATAGCTAAGATTACTATATCGACG” here?
Answer: The binding signal was 3.23 log2 normalized fluorescence.

Question: Which binding signal does the source give for “CCGGCATACACGTGGTATTAATAGCTAAGATTACTATATCGACG” here?
Answer: Its binding signal is 3.25 log2 normalized fluorescence.

Question: For “CCGGCTGACACGTGCCTTTAATAGCTAAGATTACTATATCGACG”, which binding signal is on record?
Answer: Its binding signal is 3.18 log2 normalized fluorescence.

Question: For “CCGGCAGACACGTGATATTAATAGCTAAGATTACTATATCGACG”, which binding signal is on record?
Answer: Its binding signal is 3.29 log2 normalized fluorescence.

Question: Which binding signal does the source give for “CCGGCTGACAGACCGTATTAATAGCTAAGATTACTATATCGACG” here?
Answer: The binding signal was 0.179 log2 normalized fluorescence.

Question: “CCGGCTTTCACTTGGTATTAATAGCTAAGATTACTATATCGACG” was tested. Which binding signal did it give?
Answer: Its binding signal is -0.636 log2 normalized fluorescence.
